Only some compounds are listed: those with a hit (about 11% of all), similar ones and a draw of the others.
BAZ2B inh – BAZ2B (human) inhibition. AlphaScreen BAZ2B-H3K14Ac peptide displacement. Potency, µM (titrated, usually from 114 µM), for inactives: top-dose activity change, negative = inhibition, usual class: inhibitors. 360,000 compounds, 4.4% hits. AID 504333; also: % is scaled to controls: 0 for no effect and ±100 for the full control effect; nearly all actives have a fitted effect of over 60% in size
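Multi-concentration screen (max 110 uM) measuring displacement of acetylated histone H3 peptide from BAZ2B by AlphaScreen, using 50 nM protein, 50 nM peptide and 10 ug/mL streptavidin donor plus Ni-chelate acceptor beads.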
HP1b binding inh – inhibitors of HP1-beta chromodomain binding to methylated histone tails | Potency, µM (series often up to 114 µM), for inactives: at the top dose activity change, negative = inhibition, hits mostly inhibitors | 390,000 compounds, 0.56% hits | AID 540317 | P83916 | AlphaScreen HP1-beta / biotin-H3K9me3 peptide binding; also: nearly all actives have a fitted effect of over 70% in size
Target sequence (P83916 whole entry, looked up): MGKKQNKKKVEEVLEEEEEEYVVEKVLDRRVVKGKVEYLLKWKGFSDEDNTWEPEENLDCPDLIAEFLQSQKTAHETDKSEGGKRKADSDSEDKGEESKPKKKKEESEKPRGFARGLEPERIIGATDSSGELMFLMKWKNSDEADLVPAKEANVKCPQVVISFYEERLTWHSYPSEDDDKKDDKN
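Compound inhibition of the preformed complex between 50 nM HP1-beta and 50 nM biotinylated H3K9me3 peptide was read by AlphaScreen. Buffer was PBS pH 7.4 with 0.01% Tween-20. Incubations ran 30 min at room temperature, with 10 ug/mL donor/acceptor beads.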
L3MBTL1 block – L3MBTL1 (human) inhibition; Q9Y468; AlphaScreen L3MBTL1–H3K9me1 peptide binding; Potency, µM (highest dose often 57.1 µM), inactives show top-dose activity, negative = inhibition, hits mostly inhibitors; 230,000 compounds, 0.66% hits; also: % is scaled to controls: 0 for no effect and ±100 for the full control effect; nearly all actives have a fitted effect of over 60% in size
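First, the protein-peptide complex forms for 30 min at room temperature (L3MBTL1 50 nM, biotinylated H3K9me1 peptide 75 nM). Next, compounds are pin-transferred and incubated 30 min. Finally, AlphaScreen beads are added and read after 30 min.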
G9a block – blocks human histone lysine methyltransferase G9a | G9a H3K9 monomethylation, AlphaScreen, 2 h | Potency, µM (top dose mostly 102 µM), for the others: top-dose activity, negative = inhibition, usual class: inhibitors | 350,000 compounds, 8.8% hits; also: % is scaled to controls: 0 for no effect and ±100 for the full control effect; nearly all actives have a fitted effect of over 75% in size
Target sequence (Q96KQ7 913-1193 limits assumed): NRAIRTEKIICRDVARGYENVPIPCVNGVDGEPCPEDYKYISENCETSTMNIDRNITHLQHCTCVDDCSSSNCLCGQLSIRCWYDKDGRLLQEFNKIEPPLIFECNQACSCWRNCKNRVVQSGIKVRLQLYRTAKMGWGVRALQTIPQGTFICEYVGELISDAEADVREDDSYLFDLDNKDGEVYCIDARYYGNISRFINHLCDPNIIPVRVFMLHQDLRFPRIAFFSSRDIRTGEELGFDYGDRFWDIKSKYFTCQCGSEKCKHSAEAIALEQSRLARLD
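AlphaScreen detection with an anti-monomethyl H3K9 antibody quantified product after a 2 h room-temperature reaction containing 500 nM biotinylated H3K9 peptide, 20 µM SAM and 20 nM enzyme, which had been preincubated 15 min with compound.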
JMJD2A Tudor inh – inhibitors of human JMJD2A Tudor domain | O75164 | AlphaScreen JMJD2A-Tudor / H3K4me3 peptide binding | Potency, µM (doses to about 114 µM), inactives show at the top dose activity change, negative = inhibition, usual class: inhibitors | 390,000 compounds, 4.4% hits; also: % is scaled to controls: 0 for no effect and ±100 for the full control effect; nearly all actives have a fitted effect of over 50% in size
* marks the source's active call; other numbers are inactive results; ! = not active in a repeat; [ ] = another dose, or the depositor's remark. Calls follow the shape of the dose curve; as a rule, active = well fitted inhibition curve with a large enough effect; inconclusive = small, poorly fitted or top-dose-only effect; inactive = no such curve, though single readings can be large or run the other way. Potency is read from the fitted curve at half-maximal effect.

What do the screens show for `CC(=O)Nc1ccc(S(=O)(=O)N2C(C)CCCC2C)cc1` (centres undefined)?
BAZ2B inh: -31.5%; HP1b binding inh: 24.6%; G9a block: 56.2µM*; JMJD2A Tudor inh: -12.8%

What do the screens show for `Cc1c(C(=O)Nc2cccc(Cl)c2)sc2nc3n(c(=O)c12)N=C(c1cccc(Br)c1)CS3`?
BAZ2B inh: -1.8%; HP1b binding inh: 10.1%; G9a block: -1.2%[59 µM]; JMJD2A Tudor inh: -10.3%

How did NNc1nc(Nc2ccccc2)nc(Nc2ccccc2)n1 do in these assays?
BAZ2B inh: 22.4µM*; HP1b binding inh: 39.5%; L3MBTL1 block: -28.0%; G9a block: 34.9%; JMJD2A Tudor inh: -29.2%

What do the screens show for `C[C@@H]1c2cccc(O)c2C(O)=C2C(=O)[C@@]3(O)C(O)=C(C(N)=O)C(=O)[C@@H](N(C)C)[C@@H]3[C@@H](O)[C@@H]21`?
G9a block: -44.2%[12.7 µM]

Results for O=C(CCOc1ccccc1)N(Cc1cccnc1)c1nc2c(F)cc(F)cc2s1 ?
BAZ2B inh: 0.9%; HP1b binding inh: 39.1%; G9a block: -21.1%[59 µM]; JMJD2A Tudor inh: -17.5%

Results for CC(=O)Nc1ccc(S(=O)(=O)Nc2ccc([N+](=O)[O-])cc2)cc1 ?
G9a block: -43.2%[2.33 µM]

How did COc1ccc2sc(/C=C/c3ccccc3O)[n+](C)c2c1 do in these assays?
BAZ2B inh: inconclusive; HP1b binding inh: -0.3%; L3MBTL1 block: -10.7%; G9a block: 44.7µM*; JMJD2A Tudor inh: inconclusive

How did Cc1ccc(Nc2nc(N3CCOCC3)nc(N3CCOCC3)n2)cc1C do in these assays?
BAZ2B inh: inconclusive; HP1b binding inh: 20.4%; G9a block: 50.1µM*; JMJD2A Tudor inh: -3.1%

What do the screens show for `CCOC(=O)c1cc2c(=O)n3ccccc3nc2n(Cc2ccco2)c1=NC(=O)c1cccc(Br)c1`?
BAZ2B inh: 50.1µM*; HP1b binding inh: 27.6%; G9a block: inconclusive; JMJD2A Tudor inh: -6.4%

What do the screens show for `Cc1ccc(Nc2nc(COC(=O)COc3ccc(C=O)cc3)cs2)cc1`?
BAZ2B inh: -37.5%; HP1b binding inh: -1.3%; L3MBTL1 block: -7.7%; G9a block: -12.8%[59 µM]; JMJD2A Tudor inh: inconclusive

Results for COc1ccc(Nc2ccc(OC)cc2)cc1 ?
BAZ2B inh: 20µM*; HP1b binding inh: 39.8µM*; L3MBTL1 block: 15.8µM*; JMJD2A Tudor inh: 50.1µM*

Results for c1ccc(CSc2ccc(-c3ccco3)nn2)cc1 ?
BAZ2B inh: -3.9%; HP1b binding inh: 30.1%; L3MBTL1 block: -8.3%; G9a block: 25.1µM*; JMJD2A Tudor inh: -7.7%

Results for Fc1ccccc1CSc1ccc(-c2ccco2)nn1 ?
BAZ2B inh: -5.8%; HP1b binding inh: 5.8%; G9a block: 39.8µM*; JMJD2A Tudor inh: 10.1%

What do the screens show for `COc1ccc(Nc2nc(NN)nc(Nc3ccc(OC)cc3)n2)cc1`?
BAZ2B inh: 25.1µM*; HP1b binding inh: 15.3%; L3MBTL1 block: inconclusive; G9a block: -1.2%; JMJD2A Tudor inh: 44.7µM*

What do the screens show for `O=C(c1cccc2ccccc12)N1CCN(S(=O)(=O)c2ccccc2)CC1`?
HP1b binding inh: 78.0%; JMJD2A Tudor inh: -17.7%

How did C=CCn1c(O)c(C2=c3ccccc3=NC2=O)sc1=Nc1ccc(O)cc1 do in these assays?
BAZ2B inh: 22.4µM*; HP1b binding inh: inconclusive; G9a block: -27.7%[12.7 µM]; JMJD2A Tudor inh: 22.4µM*

How did O=C(O)Cc1ccc(NC(=S)NCc2ccco2)cc1 do in these assays?
BAZ2B inh: 0.5%; HP1b binding inh: 32.6%; L3MBTL1 block: 5.1%; G9a block: 21.9%[59 µM]; JMJD2A Tudor inh: -4.7%

What do the screens show for `c1ccc(-n2cnc3cc(NCc4ccco4)ccc32)cc1`?
BAZ2B inh: inconclusive; HP1b binding inh: inconclusive; L3MBTL1 block: -24.8%; G9a block: 11.2µM*; JMJD2A Tudor inh: 79.4µM*

What do the screens show for `O=C1CN(Cc2ccccc2)C(=NCc2ccco2)S1`?
BAZ2B inh: inconclusive; HP1b binding inh: -13.6%; L3MBTL1 block: -5.9%; G9a block: -21.3%[59 µM]; JMJD2A Tudor inh: 79.4µM*

How did COc1ccc(C2CC(=O)Oc3c(C(CCN4CCOCC4)c4cc(OC)c(OC)c(OC)c4)c(OC)cc(OC)c32)cc1 (centres undefined) do in these assays?
BAZ2B inh: -36.9%; HP1b binding inh: 9.1%; G9a block: inconclusive; JMJD2A Tudor inh: inconclusive

How did Cc1nc2ccn(Cc3cccs3)c(=O)c2cc1C(=O)N1CCN(c2ccccc2)CC1 do in these assays?
BAZ2B inh: -26.2%; HP1b binding inh: 18.3%; G9a block: -8.2%[59 µM]; JMJD2A Tudor inh: -23.7%

Results for Cc1nn(CC(=O)Nc2ccccc2C(F)(F)F)c(=O)c2cccn12 ?
BAZ2B inh: 22.4µM*!; HP1b binding inh: inconclusive; G9a block: 3.16µM*!; JMJD2A Tudor inh: 8.91µM*!

What do the screens show for `OCCNc1nnc(-c2ccccc2)c(-c2ccccc2)n1`?
HP1b binding inh: 41.3%; JMJD2A Tudor inh: -1.3%

How did CN(C(=O)CSc1nc2ccc(NC(=O)CCc3ccccc3)cc2s1)c1ccccc1 do in these assays?
BAZ2B inh: -12.9%; HP1b binding inh: 28.5%; G9a block: -1.6%[59 µM]; JMJD2A Tudor inh: -14.2%

Results for Cn1c(=O)n(C/C=C/c2ccccc2)c(=O)c2c1nc1n2CCN1c1ccccc1 ?
BAZ2B inh: -20.6%; HP1b binding inh: 42.9%; G9a block: 4.5%[59 µM]; JMJD2A Tudor inh: -26.3%

How did COc1ccc(S(=O)(=O)NC(C)C(=O)Nc2ccccc2C(F)(F)F)cc1 (centres undefined) do in these assays?
BAZ2B inh: -3.8%; HP1b binding inh: 18.5%; G9a block: 11.2µM*; JMJD2A Tudor inh: 5.1%

How did N#CC1=C(N)C(C#N)(C#N)C(c2cccnc2)C2CC(c3ccccc3)CC=C12 (centres undefined) do in these assays?
BAZ2B inh: -36.9%; HP1b binding inh: 39.6%; L3MBTL1 block: -0.6%; JMJD2A Tudor inh: -7.5%

What do the screens show for `COc1ccc(N2CCC(CNC(=S)Nc3cccc(C)c3)C2)cc1` (centres undefined)?
BAZ2B inh: 12.6µM*; HP1b binding inh: inconclusive; L3MBTL1 block: inconclusive; G9a block: inconclusive; JMJD2A Tudor inh: 44.7µM*

How did COCCn1c(C)cc(/C=C2/NC(=O)N(Cc3ccc(C)cc3)C2=O)c1C do in these assays?
BAZ2B inh: -27.6%; HP1b binding inh: -12.1%; L3MBTL1 block: -28.7%; G9a block: 15.8µM*; JMJD2A Tudor inh: -33.3%
